The panel holds about 79,000 compounds, 15% with a hit somewhere; the sample as a whole holds those more often. Rule as the data show it: active = growth inhibition above about 70%; inactive = the rest.
Tests used:
[1] = NCI Yeast Anticancer Drug Screen. Data for the rad50 strain (AID 155);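 also: 0% = growth of vehicle-only cultures of the same strain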; settings: S. cerevisiae rad50 strain growth inhibition; at 50.0 µM; active compounds read high
In short: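 Compounds were tested on a yeast strain with an engineered DNA damage repair alteration; the reported value is growth inhibition normalised to vehicle treatment.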

[2] = NCI Yeast Anticancer Drug Screen. Data for the mec2-1 strain (AID 157); settings: S. cerevisiae mec2-1 strain, at 50.0 µM, active compounds read high
In short: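 Mutant yeast (mec2-1) grown with compound; growth inhibition relative to vehicle control reported.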

[3] = NCI Yeast Anticancer Drug Screen. Data for the sgs1 mgt1 strain (AID 161);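 also: 0% = growth of cultures given vehicle only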; settings: S. cerevisiae sgs1 mgt1 strain, at 50.0 µM, active compounds read high
In short: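 This yeast growth screen uses a strain with defined DNA-repair lesions; compound-treated growth is compared with vehicle-treated growth.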

[4] = NCI Yeast Anticancer Drug Screen. Data for the cln2 rad14 strain (AID 165);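 also: 0% = growth equal to vehicle treated cultures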; settings: S. cerevisiae cln2 rad14 strain, at 50.0 µM, active compounds read high
In short: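 Readout is yeast growth inhibition versus vehicle-treated controls, using a strain with cln2 and rad14 alterations exposed to compound.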

[5] = NCI Yeast Anticancer Drug Screen. Data for the bub3 strain (AID 167); settings: S. cerevisiae bub3 mutant strain, at 50.0 µM, active compounds read high
In short: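 Growth of a checkpoint-deficient yeast mutant is measured after compound exposure. Values represent inhibition relative to vehicle.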

[6] = NCI Yeast Anticancer Drug Screen. Data for the mlh1 rad18 strain (AID 175); settings: S. cerevisiae mlh1 rad18 strain growth inhibition; at 50.0 µM; active compounds read high
In short: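 Genetically defined yeast (DNA repair-deficient) exposed to compounds; growth inhibition determined relative to vehicle.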

Measured: growth inhibition

COc1ccc(/C=C/Cc2cc3c(cc2OC(C)=O)OCO3)cc1
inactive: [1] 11.8% | [2] 0.4% | [3] 26.1% | [4] -8.4% | [5] 33% | [6] 12.4%

CN(C)OC(=O)Nc1cccc([N+](=O)[O-])c1
inactive: [1] 19.1% | [2] 13.3% | [3] 14.1% | [4] -82.8% | [5] 4.8% | [6] -2.6%

CCC(=O)NC(OCC1(CC)COC1)(C(F)(F)F)C(F)(F)F
inactive: [1] -8.6% | [2] -10.8% | [3] -37.1% | [4] 2.75% | [5] -11.5% | [6] -13.2%

N#CCOc1ccc(Cl)cc1
inactive: [1] -10.7% | [2] -16.2% | [3] -13.1% | [4] -53.2% | [5] 1.8% | [6] -3.65%

Cc1nc(CC#N)n[nH]1
inactive: [1] 24.5% | [2] 18% | [3] 17.1% | [4] 11.3% | [5] 24.8% | [6] 19.7%

NC(=O)c1ccc2c(ccc3ccccc32)c1
inactive: [1] 48.5% | [2] 4.75% | [3] 5.05% | [4] -36% | [5] -1.8% | [6] -2.75%

CN(C)c1ccc2oc3ccccc3c2c1
inactive: [1] -4.5% | [2] -4.5% | [3] -21.4% | [4] -23.9% | [5] 5.35% | [6] -26.4%

CSC1=NNC(c2ccccc2)=C(c2ccccc2)S1
inactive: [1] -1.55% | [2] 4.2% | [3] 52% | [4] -31.8% | [5] 59.7% | [6] 0.45%

Nc1ccn([C@@H]2C=C(CO)[C@@H](O)[C@H]2O)c(=O)n1
inactive: [1] -16.1% | [2] -20.6% | [3] -22.5% | [4] -13.3% | [5] -10.4% | [6] -21.9%

O=S(=O)([O-])[O-].O=c1[nH]cnc2[nH]ncc12.O=c1[nH]cnc2[nH]ncc12.[Cu+2]
inactive: [1] -22.1% | [2] -7.95% | [3] -47.2% | [4] -32% | [5] -18.7% | [6] -18.1%

O=C(NCC(F)(F)C(F)(F)C(F)(F)C(F)(F)C(F)(F)C(F)(F)C(F)(F)F)Oc1ccccc1
inactive: [1] 39.2% | [2] 3.3% | [3] 26.7% | [4] 9.45% | [5] -2.05% | [6] 3.35%

CCCCN1CCNC1=S
inactive: [1] -0.85% | [2] -13.2% | [3] 4.25% | [4] -10.6% | [5] -28.4% | [6] 9.35%

CCOC(=O)c1cnc(=S)[nH]c1N
inactive: [1] 40.5% | [2] -8.35% | [3] -19.2% | [4] 7.9% | [5] -3.15% | [6] -43.5%

Nc1nc(NCc2ccccc2)cc(=O)[nH]1
inactive: [1] 3.35% | [2] -20.8% | [3] -5.25% | [4] -0.4% | [5] -20.8% | [6] -2.75%

Cc1cc(C)n(-c2ccncc2[N+](=O)[O-])n1
inactive: [1] 7.55% | [2] 17.9% | [3] -2.45% | [4] -13.8% | [5] 9.05% | [6] 0.2%

CS(=O)(=O)Oc1ncc(Cl)cc1Cl
inactive: [1] -15.4% | [2] 2% | [3] -1.85% | [4] 14.5% | [5] 1.35% | [6] -8.1%

CC(C)(CC(=O)Nc1ccccc1)C(=O)O
inactive: [1] -11.8% | [2] -7.05% | [3] -19.4% | [4] -12.1% | [5] -56.9% | [6] -0.4%

NC(N)=Nc1nc2ccc(Cl)cc2[nH]1
inactive: [1] 29.2% | [2] 1% | [3] 22.8% | [4] -4.3% | [5] -11.9% | [6] 11%

CCCCN(CCCC)CCCNC(=O)OCC
inactive: [1] -4.2% | [2] -22.9% | [3] -7% | [4] 14.6% | [5] -26.8% | [6] -6.2%

O=C1/C(=C/c2ccc(Cl)c(Cl)c2)CCC/C1=C\c1ccc(Cl)c(Cl)c1
inactive: [1] 30.4% | [2] -5.85% | [3] 2.7% | [4] 2.95% | [5] -3.7% | [6] 1.2%

Cc1ccc(Cc2cc(=O)[nH]c(=O)[nH]2)cc1
inactive: [1] 0.2% | [2] -8.25% | [3] -13.2% | [4] -76.5% | [5] 2.7% | [6] 5.4%

OCc1ccc(-c2ccccc2)cc1
inactive: [1] 4.4% | [2] -14.6% | [3] 4.6% | [4] 8% | [5] 3.7% | [6] 28.8%

Nc1nc(N)c2ccccc2n1
inactive: [1] -11.3% | [2] 13.8% | [3] -5.2% | [4] -0.5% | [5] -6.9% | [6] -1.7%

COc1cc(N(Cc2ccc3oc(=O)c(-c4ccccc4)nc3c2)Cc2ccc3oc(=O)c(-c4ccccc4)nc3c2)cc(OC)c1OC
inactive: [1] 29.6% | [2] -2.45% | [3] 13.5% | [4] -35.1% | [5] 15% | [6] 9.15%

CSc1nc2c(c(=O)n(C)c(=O)n2C)n1C
inactive: [1] 30.4% | [2] -3.25% | [3] -10.7% | [4] 8.15% | [5] 9.15% | [6] 24.9%

CN(C)c1ccc(C=Nc2cc(Cl)ccc2O)cc1
inactive: [1] 38.9% | [2] 23.2% | [3] 37.4% | [4] -2.9% | [5] 66% | [6] 52.9%

Cc1cccc(C(=O)OCCBr)c1
inactive: [1] 27.1% | [2] 3.95% | [3] 13.7% | [4] -28.4% | [5] 9.9% | [6] 10.9%

Cc1ccc(NC(=O)CCC(=O)C(C)C(=O)c2ccccc2)cc1C (configuration not stated)
inactive: [1] -72.1% | [2] -7.6% | [3] -14.3% | [4] -55.7% | [5] -12.8% | [6] -9.4%

CCc1ccccc1N1C(=O)C(=O)C(c2nc3ccccc3s2)C(=O)C1=O
inactive: [1] 12.7% | [2] 5.05% | [3] 17.2% | [4] 15.5% | [5] 2.3% | [6] 10.3%

CCC(C=NCCBr)(CCC(=O)OC)CCC(=O)OC
inactive: [1] -7.9% | [2] 16.2% | [3] -13.9% | [4] -8.4% | [5] 12.4% | [6] 10.2%

O=C(Nc1cccc(F)c1)Oc1ccc(OCc2ccccc2)cc1
inactive: [1] 3.8% | [2] 6.6% | [3] 9.9% | [4] 8.7% | [5] 17.9% | [6] 16%

CC(=O)Oc1ccc2cc(NC(=O)c3ccccc3)c(=O)oc2c1
inactive: [1] 11.8% | [2] -2.85% | [3] -1.6% | [4] -62.4% | [5] -1.9% | [6] -3.35%

Cn1c(=O)oc2cc(C(O)CN3CCN(Cc4ccccn4)CC3)c(Cl)cc21 (configuration not stated)
inactive: [1] -19.6% | [2] 3.9% | [3] -4.5% | [4] 2.45% | [5] 6.25% | [6] 11.4%

N#Cc1ccc(OCCCCCOc2ccc(C#N)cc2)cc1
inactive: [1] -11.2% | [2] -0.65% | [3] -1.15% | [4] -43.1% | [5] -2.6% | [6] -5.8%

O=C(NC1CC1)c1ccccc1
inactive: [1] 5.8% | [2] 1.6% | [3] 4.7% | [4] -5.9% | [5] 1.85% | [6] -15.7%

COc1cccc(NC(N)=O)c1
inactive: [1] -15.5% | [2] -14.2% | [3] -9.3% | [4] -9.5% | [5] -10.1% | [6] -19.4%

CN(C)c1ccc(/C(=N\O)c2cc[n+](C)cc2)cc1
inactive: [1] -28.6% | [2] -23.4% | [3] -13.2% | [4] -34.5% | [5] -0.6% | [6] 0.85%

Cc1ccc(C)c(NC(=O)C(=O)C(C2C(C)CC(=O)C2CC(=O)O)[N+](=O)[O-])c1 (configuration not stated)
inactive: [1] 7.05% | [2] 10.9% | [3] -8.05% | [4] 10.8% | [5] 6.6% | [6] 1.7%

O=c1[nH]cc(O)c(=O)[nH]1
inactive: [1] -25.1% | [2] -41.3% | [3] -8.95% | [4] 12.7% | [5] -17.8% | [6] 6.4%

c1ccc(-c2c(-c3cccs3)[nH]c(-c3cccs3)c2-c2ccccn2)nc1
inactive: [1] -6.7% | [2] 17.1% | [3] 45.7% | [4] -29.4% | [5] -6.6% | [6] -57%

CC(=O)Nc1c(CCCCc2ccccc2)[nH]c(=O)[nH]c1=O
inactive: [1] 1.8% | [2] 22.5% | [3] 25.8% | [4] 1.4% | [5] 17% | [6] -0.95%

Cc1c(C)c(CSC#N)c(C)c(C)c1CSC#N
inactive: [1] 53.8% | [2] -13.6% | [3] -10.1% | [4] -1.9% | [5] 8.2% | [6] 8.55%

— PubChem BioAssay (NCI)
